GDH-TPI inh: GDH-TPI coupled enzyme inhibition counter-screen | inhibition, % at 4.8 µM | GDH-TPI coupled enzyme counterscreen, NADH absorbance | 1.2% of 360,000 active; in the data active means inhibition above about 30%;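 further: 0% = DMSO wells and 100% = wells lacking the enzyme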
FadD28 FP inh: blocks FadD28 binding to the bisubstrate probe. 0.22% of 360,000 active. fluorescence polarization. inhibition, % at 12.5 µM; in the data active means inhibition above about 8.5%, passing the limit was not always enough
Mtb hypoxia inh: inhibitors of hypoxia-regulated fluorescent reporter in Mycobacterium tuberculosis; M. tuberculosis hypoxia-regulated fluorescent reporter, fluorescence; fluorescence inhibition, % (concentration not given with the values); 0.1% of 300,000 active; AID 1159583; in the data active means fluorescence inhibition mostly above about 23%, no sharp cut-off; inactive means mostly below about 17%
FBA Mtb inh: Mtb fructose-bisphosphate aldolase inhibition; inhibition, % at 1 µM; 2.3% of 360,000 active; purified M. tuberculosis FBA, fluorescence read-out; in the data active means inhibition above about 27%;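 further: 0% = vehicle and 100% = reference inhibitor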
Target sequence (P9WQA3 whole entry, looked up): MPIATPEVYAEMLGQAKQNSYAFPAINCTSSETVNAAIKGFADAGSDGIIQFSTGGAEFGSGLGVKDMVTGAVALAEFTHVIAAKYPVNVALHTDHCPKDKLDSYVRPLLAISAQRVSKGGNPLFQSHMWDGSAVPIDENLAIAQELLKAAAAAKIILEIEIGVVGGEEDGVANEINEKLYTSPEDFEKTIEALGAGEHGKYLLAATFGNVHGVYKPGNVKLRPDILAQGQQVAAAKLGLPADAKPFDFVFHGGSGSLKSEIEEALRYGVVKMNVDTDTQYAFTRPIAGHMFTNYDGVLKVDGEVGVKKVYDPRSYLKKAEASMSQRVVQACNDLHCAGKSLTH
BioA inh: blocks M. tuberculosis BioA enzyme activity | purified M. tuberculosis BioA enzyme, plate reader | inhibition, % at 9.99 µM | 0.096% of 360,000 active | AID 602481; in the data active means inhibition above about 40%
Active calls of the source: *; . = no result given; + = active, no number. Compounds with a hit are over-represented: about 2.9% of the library has one in this group of screens.

SMILES | GDH-TPI inh | FadD28 FP inh | Mtb hypoxia inh | FBA Mtb inh | BioA inh
O=C(NNC(=S)Nc1ccc(Cl)cc1Cl)c1ccncc1 | 12.8 | -1.7 | 11.1 | -3.3 | .
COc1cc2c(cc1O)CC[n+]1cc3c(OC)c(OC)ccc3cc1-2 | 32.8* | 0.1 | 8.3 | -4.2 | 3.1
COC(=O)[C@@]12CCCCN1C(c1ccc(-c3ccccc3)cc1)C1C(=O)N(C)C(=O)C12 (stereo partly drawn) | . | . | 6.6 | . | .
Cc1coc2c1c(C)cc1oc(=O)c(Cc3ccccc3)c(C)c12 | 8.1 | -2.4 | 5.0 | -1.7 | -1.4
Cc1ccc2c(c1)c1nc3ccccc3nc1n2CCN1CCOCC1 | 33.9* | -5.0 | . | -2.6 | -1.8
CCOC(=O)/C(=C/c1ccc(OC(=O)c2ccncc2)cc1)C(C)=O | 6.7 | -3.0 | -14.4 | -2.0 | .
COC(=O)/C(C#N)=C/c1c(N2CCCCCC2)nc2c(C)cccn2c1=O | 0.0 | . | -9.4 | -2.4 | 0.2
Cc1cccn2c(=O)c(/C=C(\C#N)C(=O)NC3CCS(=O)(=O)C3)c(N3CC(C)OC(C)C3)nc12 (stereo not drawn) | 7.1 | -3.3 | 11.2 | 119.6* | .
C=CCn1c(SCC(=O)c2ccc(NS(=O)(=O)c3ccccc3)cc2)nnc1-c1cccs1 | 35.2* | -4.9 | -0.7 | 3.0 | 0.7
CCOC(=O)C1=C(O)C(=O)N(c2ccc(S(N)(=O)=O)cc2)C1c1cccc([N+](=O)[O-])c1 (stereo not drawn) | 31.6* | -1.3 | 17.1 | 3.0 | .
CC(C)C(C(=O)O)N1C(=O)/C(=C/C=C/c2ccco2)SC1=S (stereo not drawn) | 12.3 | 47.2* | -9.5 | -3.1 | .
Cc1noc(C)c1NC(=O)Nc1cccc2c1O[C@H](CN(C)C(=O)NC(C)C)[C@H](C)CN([C@@H](C)CO)C2=O | . | . | . | . | 0.0
COc1ccc(OC)c(CCNC(=O)c2ccc3c(c2)N(Cc2ccccc2)CCS3)c1 | 7.7 | -0.2 | -1.0 | 7.8 | -4.1
Cc1cc(OCC(=O)N2CCN(c3cccc(Cl)c3)CC2)c2c(C)c(C)c(=O)oc2c1 | 7.4 | -5.1 | -2.8 | 1.7 | 1.0
O=C(CSc1nc2nc(-c3cccs3)cc(C(F)(F)F)c2c(=O)[nH]1)Nc1ccc(F)c(F)c1 | 10.9 | -2.2 | -14.1 | 20.5 | .
O=C(N/N=C/c1ccc([N+](=O)[O-])o1)c1ccc(O)cc1 | 39.9* | -0.7 | . | -4.6 | 1.0
Cc1ccc(/C=C(\C#N)C(=O)NCC2CCCO2)o1 (stereo not drawn) | 22.4 | -0.4 | 9.4 | 2.0 | 0.4
COCCn1c(=O)[nH]c2cc(C(=O)OC)ccc2c1=O | -0.9 | -5.4 | 2.0 | 18.9 | -0.2
O=C(O)c1cc(N/N=C/c2ccc(N3CCOCC3)s2)ccc1Cl | 22.2 | 45.2* | . | -3.2 | 0.4
Cc1ccc(NC(=O)CN2C(=O)S/C(=C\c3cc(C)n(-c4ccc(C(=O)O)cc4)c3C)C2=O)cc1 | 16.8 | 59.9* | -7.0 | 0.4 | 2.5
C[C@H](CO)N1C[C@H](C)[C@H](CN(C)C(=O)Cc2cccnc2)Oc2cc(C#Cc3ccccc3F)ccc2S1(=O)=O | . | . | . | . | -12.2
COC(=O)COc1ccc2cc(-c3ccccc3)c(=O)oc2c1 | 37.9* | -1.7 | -2.7 | + | -0.1
CCOC(=O)c1sc(=S)n(C)c1NC(=O)c1ccc(C(C)(C)C)cc1 | 40.7* | -3.3 | 12.6 | -0.2 | 3.4
NC(=O)C1CCN(C(=O)c2cc(-c3ccc(Cl)s3)nc3ccccc23)CC1 | 34.2* | -2.1 | -13.3 | 126.5* | -1.6
C/C(=N\NP(=S)(c1ccccc1)c1ccccc1)c1ccc(O)cc1O | 32.5* | -2.1 | . | -3.0 | -0.5
SMILES | GDH-TPI inh | FadD28 FP inh | Mtb hypoxia inh | FBA Mtb inh | BioA inh
Cc1cc(=O)oc2c3c(cc(OCC(=O)N4CCC(C(=O)O)CC4)c12)OC(C)(C)CC3 | 21.5 | 1.0 | . | + | 0.3
Cc1cc(OCc2cc(C(=O)NC3CCC3)no2)cc(C)c1Cl | 2.7 | 1.5 | -0.5 | 45.8* | 0.1
C[C@H](CO)N1C[C@H](C)[C@@H](CN(C)CC2CCCC2)Oc2ncc(C#C[C@@H](C)O)cc2C1=O | . | . | . | . | 0.7
COc1ccc2cc(C3=CC(=O)CCC3)ccc2c1 | 31.5* | -4.4 | 5.6 | 23.2 | 0.4
C[C@@H]1CCCCO[C@H](CN(C)C(=O)NC2CCCCC2)[C@@H](C)CN([C@@H](C)CO)C(=O)c2cc(NS(=O)(=O)c3cccs3)ccc2O1 | . | . | . | . | 1.1
COc1ccc2oc(C(F)(F)C(F)(F)F)cc(=O)c2c1 | 15.1 | 0.4 | 2.9 | 6.5 | -0.9
CCOC(=O)CCc1c(C)c2ccc(OCC(=O)N3CCOCC3)c(C)c2oc1=O | 23.9 | -1.0 | 0.6 | 145.8* | 2.8
C[C@H]1CN([C@@H](C)CO)C(=O)c2cccc(NS(=O)(=O)c3cccs3)c2O[C@H]1CN(C)S(=O)(=O)c1ccc(Cl)cc1 | . | . | . | . | 2.3

Assay outcomes from PubChem.
